# High-throughput results from PubChem BioAssay.
# IDE exosite inh – exo-site inhibitors of human IDE, primary screen, biochemical, fluorescence anisotropy, probe displacement | 17,000 compounds, 6.3% hits | z-score at 20 µM | purified IDE, FL-6b probe fluorescence polarization; stronger effect = lower value | Insulin-degrading enzyme (Homo sapiens), P14735;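 active = z-score of -3 or lower, meaning strong loss of probe binding signal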;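 also: His-tagged human IDE residues 42-1019 made in E. coli with 30 nM FL-6b probe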
# A number is an active result; . = inactive. The full list was thinned out, with hits kept by preference.
SMILES,IDE exosite inh
C[C@H](CO)N1C[C@H](C)[C@@H](CN(C)Cc2ccncc2)OCCCC[C@H](C)Oc2ccc(NC(=O)Cc3ccccc3)cc2C1=O,.
O=C(NC1CCCC1)N1CCCCN2[C@H](C1)[C@@H](c1ccc(-c3cncnc3)cc1)[C@@H]2CO,.
COc1ccccc1NC(=O)N1CC(=O)N2[C@@H](CO)[C@H](c3ccc(C#CCC(C)C)cc3)[C@@H]2C1,.
CCS(=O)(=O)Nc1ccc2c(c1)C(=O)N(C)[C@H]1CC[C@@H](CC(=O)NCc3ccc(OC)cc3)O[C@@H]1CO2,-4.2
CS(=O)(=O)N1CC(=O)N2[C@H](C1)[C@H](c1ccc(C#Cc3ccc(F)cc3)cc1)[C@@H]2CO,.
O=C(C1CCCCC1)N1CC(=O)N2[C@H](C1)[C@H](c1ccc(-c3cccnc3)cc1)[C@@H]2CO,.
CC(C)C#Cc1ccc([C@@H]2[C@H](CO)N3CCCCN(CC4CC4)C[C@@H]23)cc1,.
CC(=O)NC[C@H]1[C@H](c2ccc(-c3ccccc3F)cc2)[C@H](CO)N1C(C)=O,.
O=C(c1cnccn1)N1CC(=O)N2[C@@H](CO)[C@@H](c3ccc(-c4ccc(F)cc4)cc3)[C@@H]2C1,.
CCS(=O)(=O)N1CC2(CN(CC3CCOCC3)[C@@H](CO)c3c2c2ccc(OC)cc2n3C)C1,.
Cc1noc(C)c1S(=O)(=O)N(C)C[C@H]1OCCCC[C@H](C)Oc2ccc(NC(=O)CCC(F)(F)F)cc2C(=O)N([C@H](C)CO)C[C@@H]1C,.
CCCC#Cc1ccc([C@@H]2[C@@H](CO)N3C(=O)CN(C(=O)NCCC)C[C@@H]23)cc1,.
CCS(=O)(=O)N1CC(=O)N2[C@H](CO)[C@@H](c3ccc(-c4cccc(F)c4)cc3)[C@@H]2C1,-3.2
CN(C)C(=O)c1cccc(-c2ccc([C@H]3[C@H](CO)N4C(=O)CN(C(=O)C5CCC5)C[C@@H]34)cc2)c1,.
CC(C)[C@H]1COCn2nncc2CC[C@H](Cc2ccc(Cl)cc2)C(=O)N1,.
O=C(C1CCOCC1)N1CC(=O)N2[C@H](CO)[C@@H](c3ccc(C#CCc4ccccc4)cc3)[C@@H]2C1,.
COc1cccc(-c2ccc([C@@H]3[C@H]4CN(C(=O)NC(C)C)CC(=O)N4[C@H]3CO)cc2)c1,-11.8
O=C(CC1CC1)N1CC(=O)N2[C@@H](CO)[C@H](c3ccc(/C=C/c4ccccc4)cc3)[C@@H]2C1,-5
COc1cccc(C#Cc2ccc([C@@H]3[C@H](C#N)N(C(=O)C4CC4)[C@H]3CO)cc2)c1,.
COc1ccccc1-c1ccc([C@@H]2[C@@H](C#N)N(C(=O)CN(C)C)[C@H]2CO)cc1,-12.4
COc1ccccc1-c1ccc([C@@H]2[C@@H](CO)N3CCCCN(S(=O)(=O)c4cn(C)cn4)C[C@@H]23)cc1,-15
CCS(=O)(=O)N1CC(=O)N2[C@H](CO)[C@H](c3ccc(-c4ccc(F)cc4)cc3)[C@@H]2C1,.
CC(=O)NC[C@H]1[C@@H](c2ccc(-c3cccnc3)cc2)[C@@H](CO)N1C(=O)CC1CC1,.
Cn1cnc(S(=O)(=O)N2CCCCN3[C@H](C2)[C@@H](c2ccc(-c4ccccc4F)cc2)[C@@H]3CO)c1,.
C/C=C/c1ccc([C@H]2[C@H](CO)N3C(=O)CN(C(=O)c4cnccn4)C[C@@H]23)cc1,.
SMILES,IDE exosite inh
C[C@H]1CN([C@@H](C)CO)C(=O)c2ccccc2-c2ccccc2CO[C@H]1CN(C)Cc1ccc2c(c1)OCCN2C,.
COc1cccc(-c2cccc(-c3nc(C(=O)O)cc4c3[C@@H](CCO)N(S(=O)C(C)(C)C)C4)c2)c1 (stereo not given in full),.
COc1ccc2c3c(n(C)c2c1)[C@H](CO)N(S(C)(=O)=O)CC31CCN(C(=O)Nc2cccc(F)c2)CC1,.
O=C(NC1CCCCC1)N1CC(=O)N2[C@H](C1)[C@@H](c1ccc(/C=C/c3ccccc3)cc1)[C@@H]2CO,.
COc1cccc(-c2ccc([C@H]3[C@@H](CO)N4C(=O)CN(C(=O)c5cccnc5)C[C@@H]34)cc2)c1,.
CCS(=O)(=O)N1CC(=O)N2[C@@H](CO)[C@H](c3ccc(C#Cc4ccc(F)cc4)cc3)[C@@H]2C1,.
C[C@H](NC(=O)C[C@@H]1C[C@H]2c3cc(NS(=O)(=O)c4ccc(F)cc4)ccc3O[C@H]2[C@@H](CO)O1)c1ccccc1,.
OC[C@@H]1[C@H](c2ccc(-c3ccc(F)cc3)cc2)[C@@H]2CN(Cc3cccnc3)CCCCN12,.
CCS(=O)(=O)N1CC(=O)N2[C@H](CO)[C@@H](c3ccc(-c4ccccc4F)cc3)[C@@H]2C1,-11
N#C[C@@H]1[C@H](c2ccc(C#Cc3ccccc3F)cc2)[C@H](CO)N1C(=O)C1CC1,.
CCCC(=O)N1CC2(C1)CN(S(=O)(=O)c1ccc(C)cc1)[C@H](CO)c1[nH]c3cc(OC)ccc3c12,.
Cc1ccc(CN2CC(=O)N3[C@@H](CO)[C@H](c4ccc(-c5cccnc5)cc4)[C@@H]3C2)cc1,-3.09
OC[C@H]1[C@H](c2ccc(Br)cc2)[C@H]2CN(Cc3ccccn3)CCCCN21,.
